Data published in PubChem BioAssay (NCI).
Values joined by “and” are separate entries in the source; they are usually repeats but may differ in a detail not shown here. Equal values may be shown once. This is part of a sample that, as a whole, favours compounds with a hit. Of some 83,000 tested, about 20% had one in any assay.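 Note: values are percent growth. 100 is the growth of untreated cells, values between 100 and 0 indicate rising inhibition; between -100 and 0 indicates cell death.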 Values without a mark were called inactive. Active and inactive are the calls of the source.

What follows are compounds tested on NCI-H226 lung (assay: NCI-60 one-dose screen, 48 h (100 = growth as untreated, 0 = no growth, -100 = all killed)). Details: 10 µM.
Description: Growth inhibition of the NCI-H226 human Non-Small Cell Lung tumor cell line is measured as a screen for anti-cancer activity. Cells are grown in 96 well plates and exposed to the test compound for 48 hours. Compounds are tested at a single concentration, which is 10^-5 M for most compounds. The reported endpoint is percent growth (GI% or GIPRCNT), where numbers from 0 - 100% represent growth inhibition, and numbers from -100% - 0 represent cell death. For example, a value of 40 represents 60% growth inhibition. A value of 0 means no net growth occurred over the course of the experiment. A value of -40 indicates 40% of cells at the beginning of the experiment died by the end of the experiment. A value of -100 means all cells are dead at the end of the experiment.
NCI-60 Human Tumor Cell Lines Screen was performed using the standard one-dose NCI protocol, which is described in more detail at https://dtp.cancer.gov/discovery_development/nci-60/default.htm.
Compounds with GIPRCNT values below 10 were considered active. Activity score was based on GIPRCNT using the following formula: […]
Score is 0 for GIPRCNT values of 100 or above, 50 for GIPRCNT values of 0, and 100 for GIPRCNT values of -100.

| Compound | growth |
| --- | --- |
| Cc1ccc(NC(=O)CBr)cc1 | 103% |
| [O-][n+]1ccccc1S | 95.8% |
| COC(C(=O)C(O)C(C)O)C1Cc2cc3cc(OC4CC(OC(C)=O)C(OC5CC(O)C(OC)C(C)O5)C(C)O4)cc(O)c3c(O)c2C(=O)C1OC1CC(OC2CC(OC3CC(C)(O)C(OC(=O)C(C)C)C(C)O3)C(O)C(C)O2)C(O)C(C)O1 (stereo not given) | -12.6% (active) |
| O=C1CCC(=O)N1SC(Cl)(Cl)Cl | 101% |
| CC(=O)Nc1c2sscc-2n(C)c1=O | -100% (active) |
| C=NCC#N | 107% and 99.3% |
| O=C1C=Cc2ccccc2C1=O | 100% |
| CC(=O)[O][Hg][c]1c(C)c(C)cc(C)c1C | -5.8% (active) |
| NC(=O)c1cc([N+](=O)[O-])c(Cl)c([N+](=O)[O-])c1Cl | 59.7% |
| COc1cc([C@@H]2c3cc4c(c(O)c3C[C@H]3COC(=O)[C@@H]32)OCO4)cc(OC)c1OC | 48.8% |
| CCOP(=O)(OCC)/C(C#N)=C/c1ccc(Br)cc1 | 96.2% |
| CCCCCCCC[N+]12CN3CN(CN(C3)C1)C2 | 98.2% |
| CN(CCCl)c1ccc(/C=C/C2=[N+](C)c3ccccc3C2(C)C)cc1 | 46.6% |
| O=C(CBr)Nc1ccccc1 | 98.4% |
| CC/C(=C/c1ccc(OC)cc1)[N+](=O)[O-] | -12.5% (active) |
| Cc1cc([N+](=O)[O-])c2ccccc2[n+]1[O-] | -4.63% (active) and -12.9% (active) |
| O=C(CCl)Nc1ccc(Cl)cc1 | 50.7% |
| COc1ccc(/C=C(\C)[N+](=O)[O-])cc1OC | 68.9% |
| CC(C)(C)OOC(=O)/C=C\C(=O)OOC(C)(C)C | 102% |
| COc1cc(/C=C/[N+](=O)[O-])cc(Br)c1OC | -18.3% (active) |

| Compound | growth |
| --- | --- |
| Cn1c(O)c(N=O)c(=O)n(C)c1=O | 93.3% and 103% |
| CC/C(=C/c1ccc(OC)cc1OC)[N+](=O)[O-] | 111% |
| CC(C)c1cc([N+](=O)[O-])cc([N+](=O)[O-])c1O | 102% |
| Cc1cc(C(C)(C)c2ccc(O)c(C)c2)ccc1O | 107% |
| O=[P+](O)c1ccccc1 | 107% |
| CC12OOC(c3ccccc31)c1c2ccc2ccccc12 (stereo not given) | 86.7% |
| CC[C@@H](C)[C@@H]1NC(=O)C(NC(=O)C(CC(C)C)N(C)C(=O)C2CCCN2C(=O)C(C)O)C(C)OC(=O)C(Cc2ccc(OC)cc2)N(C)C(=O)C2CCCN2C(=O)C(CC(C)C)NC(=O)C(C)C(=O)C(C(C)C)OC(=O)C[C@H]1O (stereo not given in full) | -58.9% (active) |
| C/C(=C\c1ccc(Cl)c(Cl)c1)[N+](=O)[O-] | 98.1% |
| O=[N+]([O-])/C=C\c1ccc2c(c1)OCO2 | 103% |
| NC(=O)c1cc([N+](=O)[O-])c(Cl)c([N+](=O)[O-])c1 | 102% |
| CCOP(=O)(OCC)C(O)c1ccccc1Cl (stereo not given) | 98.1% |
| O=S(=O)(F)c1ccc(Cl)cc1 | 109% |
| Oc1ccccc1-c1ccccc1 | 104% and 99.3% |
| CC[C@@]1(O)C[C@H](OC2CC(N(C)C)C(O)C(C)O2)c2c(cc3c(c2O)C(=O)c2c(O)ccc(O)c2C3=O)[C@H]1C(=O)OC (stereo not given in full) | -62.3% (active) |
| CC1CCC2(OC1)OC1C(O)C3C4CCC5CC(OC6OC(CO)C(OC7OC(CO)C(O)C(OC8OCC(O)C(O)C8O)C7OC7OC(CO)C(O)C(OC8OC(CO)C(O)C(O)C8O)C7O)C(O)C6O)C(O)CC5(C)C4CCC3(C)C1C2C (stereo not given) | -50.1% (active) |
| S=C=NCCc1ccccc1 | 85.8% |
| O=C1C(=O)c2ccccc2-c2ccccc21 | -88.3% (active) |
| O=[N+]([O-])/C=C/c1ccc(Cl)cc1[N+](=O)[O-] | 89.5% |
| NNc1ccccc1 | 96.3% |
| [Cl][Hg][c]1ccc2ccccc2c1 | -20.6% (active) |
